In the supplement of paper PMC6411743:
± gives the standard deviation of the averaged measurements. Of roughly 6,200 targets only a part is listed; those with the largest changes were picked by preference.

Compound: Nc1ncnc2c1ncn2[C@@H]1O[C@H](COP(=O)(O)OP(=O)(O)NP(=O)(O)O)[C@@H](O)[C@H]1O [adenylyl imidodiphosphate]
Experiment: NP40-soluble protein abundance relative to vehicle (solubility fold change) (ratio); higher = more soluble protein in presence of AMP-PNP
In short: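 Data come from three independent experiments in which Dounce-homogenised Jurkat crude lysate was treated at eight concentrations from 0.1 to 10 mM. Treatment ran 10 min at room temperature and then 3 min at 37 °C, after which 0.8% NP40 and benzonase were added for 60 min at 4 °C before ultracentrifugation. The supernatant underwent TMT labelling and LC-MS/MS, and vsn-normalised intensities were expressed as fold change against the detergent-processed vehicle in each replicate.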

Chain of UniProt Q14676 (Q14676 whole entry): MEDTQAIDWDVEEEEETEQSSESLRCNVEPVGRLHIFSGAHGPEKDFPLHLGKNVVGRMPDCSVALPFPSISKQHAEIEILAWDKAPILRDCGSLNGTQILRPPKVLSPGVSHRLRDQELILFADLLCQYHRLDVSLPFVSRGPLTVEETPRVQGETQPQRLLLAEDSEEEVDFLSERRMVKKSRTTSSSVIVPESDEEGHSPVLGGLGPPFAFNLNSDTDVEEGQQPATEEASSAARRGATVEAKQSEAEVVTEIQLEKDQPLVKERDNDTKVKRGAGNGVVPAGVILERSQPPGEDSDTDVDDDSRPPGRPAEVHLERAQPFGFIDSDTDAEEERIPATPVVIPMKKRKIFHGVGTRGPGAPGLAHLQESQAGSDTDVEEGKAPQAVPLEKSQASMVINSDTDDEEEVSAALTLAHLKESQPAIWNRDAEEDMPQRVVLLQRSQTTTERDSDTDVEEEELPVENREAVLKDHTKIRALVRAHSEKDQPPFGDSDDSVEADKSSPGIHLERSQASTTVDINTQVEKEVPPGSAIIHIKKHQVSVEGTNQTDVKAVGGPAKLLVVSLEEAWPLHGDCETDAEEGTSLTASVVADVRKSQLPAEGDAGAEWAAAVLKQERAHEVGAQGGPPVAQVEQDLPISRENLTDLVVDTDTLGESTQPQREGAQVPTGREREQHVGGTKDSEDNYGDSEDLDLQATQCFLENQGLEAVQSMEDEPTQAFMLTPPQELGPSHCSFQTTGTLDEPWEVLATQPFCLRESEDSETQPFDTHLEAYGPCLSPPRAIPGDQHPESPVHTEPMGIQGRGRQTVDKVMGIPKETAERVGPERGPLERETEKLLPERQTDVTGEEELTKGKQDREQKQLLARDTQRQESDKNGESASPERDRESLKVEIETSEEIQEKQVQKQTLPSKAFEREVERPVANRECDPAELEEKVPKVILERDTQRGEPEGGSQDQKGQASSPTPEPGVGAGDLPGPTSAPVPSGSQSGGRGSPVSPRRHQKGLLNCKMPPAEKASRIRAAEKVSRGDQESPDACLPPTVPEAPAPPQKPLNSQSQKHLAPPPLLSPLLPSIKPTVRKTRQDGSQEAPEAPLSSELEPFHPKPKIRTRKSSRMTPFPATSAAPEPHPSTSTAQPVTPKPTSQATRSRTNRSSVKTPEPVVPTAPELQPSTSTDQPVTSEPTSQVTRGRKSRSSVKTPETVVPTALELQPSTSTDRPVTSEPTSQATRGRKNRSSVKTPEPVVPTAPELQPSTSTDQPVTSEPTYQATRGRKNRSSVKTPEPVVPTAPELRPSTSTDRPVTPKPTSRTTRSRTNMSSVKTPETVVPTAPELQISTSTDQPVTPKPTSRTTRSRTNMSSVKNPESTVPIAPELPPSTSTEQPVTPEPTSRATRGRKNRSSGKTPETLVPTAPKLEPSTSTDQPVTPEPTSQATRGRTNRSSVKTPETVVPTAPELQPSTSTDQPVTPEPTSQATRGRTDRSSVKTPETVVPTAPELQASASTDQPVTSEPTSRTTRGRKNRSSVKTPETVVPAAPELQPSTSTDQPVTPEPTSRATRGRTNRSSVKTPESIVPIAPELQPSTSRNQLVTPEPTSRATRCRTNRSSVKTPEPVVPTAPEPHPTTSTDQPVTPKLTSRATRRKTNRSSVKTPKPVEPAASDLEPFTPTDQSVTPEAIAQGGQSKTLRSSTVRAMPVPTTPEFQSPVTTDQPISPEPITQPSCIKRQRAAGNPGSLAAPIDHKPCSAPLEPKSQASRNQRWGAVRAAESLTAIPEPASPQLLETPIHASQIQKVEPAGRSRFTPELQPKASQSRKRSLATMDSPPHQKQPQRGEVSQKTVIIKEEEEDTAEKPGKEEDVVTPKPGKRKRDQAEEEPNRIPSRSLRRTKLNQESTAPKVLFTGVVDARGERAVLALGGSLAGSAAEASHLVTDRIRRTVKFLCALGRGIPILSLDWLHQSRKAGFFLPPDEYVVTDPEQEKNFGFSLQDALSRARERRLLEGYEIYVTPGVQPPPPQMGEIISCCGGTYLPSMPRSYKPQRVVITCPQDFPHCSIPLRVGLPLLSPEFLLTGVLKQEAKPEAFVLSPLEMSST
Chain of UniProt Q8N3D4 (Q8N3D4 whole entry): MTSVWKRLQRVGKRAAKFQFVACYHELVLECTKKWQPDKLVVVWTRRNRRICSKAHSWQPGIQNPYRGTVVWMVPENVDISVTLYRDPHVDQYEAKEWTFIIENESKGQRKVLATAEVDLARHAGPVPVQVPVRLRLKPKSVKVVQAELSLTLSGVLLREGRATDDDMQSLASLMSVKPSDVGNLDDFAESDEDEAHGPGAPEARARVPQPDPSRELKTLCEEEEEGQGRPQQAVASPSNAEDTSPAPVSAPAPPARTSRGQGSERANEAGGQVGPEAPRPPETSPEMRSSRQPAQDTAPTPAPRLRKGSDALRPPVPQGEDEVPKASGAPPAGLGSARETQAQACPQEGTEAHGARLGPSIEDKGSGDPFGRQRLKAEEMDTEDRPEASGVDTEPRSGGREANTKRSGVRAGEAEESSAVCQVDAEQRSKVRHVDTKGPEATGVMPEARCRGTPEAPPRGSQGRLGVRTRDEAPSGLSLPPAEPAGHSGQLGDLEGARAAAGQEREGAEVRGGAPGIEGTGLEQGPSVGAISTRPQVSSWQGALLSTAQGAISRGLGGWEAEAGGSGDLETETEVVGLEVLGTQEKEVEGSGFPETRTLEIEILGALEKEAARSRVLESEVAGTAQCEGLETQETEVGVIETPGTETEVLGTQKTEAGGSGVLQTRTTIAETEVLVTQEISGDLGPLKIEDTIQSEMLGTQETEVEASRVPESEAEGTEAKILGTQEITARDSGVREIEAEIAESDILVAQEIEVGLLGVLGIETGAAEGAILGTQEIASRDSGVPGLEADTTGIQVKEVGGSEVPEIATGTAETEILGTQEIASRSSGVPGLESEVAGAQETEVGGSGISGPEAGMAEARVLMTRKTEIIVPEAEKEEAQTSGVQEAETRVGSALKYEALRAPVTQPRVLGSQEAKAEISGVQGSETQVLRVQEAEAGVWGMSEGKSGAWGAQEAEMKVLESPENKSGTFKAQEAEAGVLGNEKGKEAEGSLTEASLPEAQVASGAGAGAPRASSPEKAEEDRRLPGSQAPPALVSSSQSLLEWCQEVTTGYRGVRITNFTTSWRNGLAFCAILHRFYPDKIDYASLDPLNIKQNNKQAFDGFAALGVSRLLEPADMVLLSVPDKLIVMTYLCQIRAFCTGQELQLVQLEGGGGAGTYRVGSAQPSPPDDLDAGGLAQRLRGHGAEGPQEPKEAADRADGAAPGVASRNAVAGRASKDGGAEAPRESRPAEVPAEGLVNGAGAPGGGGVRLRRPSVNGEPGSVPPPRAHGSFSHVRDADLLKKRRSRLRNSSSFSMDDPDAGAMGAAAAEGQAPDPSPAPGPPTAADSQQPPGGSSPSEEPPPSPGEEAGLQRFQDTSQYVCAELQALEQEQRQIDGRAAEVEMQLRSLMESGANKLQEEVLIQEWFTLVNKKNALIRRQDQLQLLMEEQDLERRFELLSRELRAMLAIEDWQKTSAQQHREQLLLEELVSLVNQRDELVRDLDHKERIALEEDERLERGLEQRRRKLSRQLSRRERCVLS
Chain of UniProt Q8N6T3 (Q8N6T3 whole entry): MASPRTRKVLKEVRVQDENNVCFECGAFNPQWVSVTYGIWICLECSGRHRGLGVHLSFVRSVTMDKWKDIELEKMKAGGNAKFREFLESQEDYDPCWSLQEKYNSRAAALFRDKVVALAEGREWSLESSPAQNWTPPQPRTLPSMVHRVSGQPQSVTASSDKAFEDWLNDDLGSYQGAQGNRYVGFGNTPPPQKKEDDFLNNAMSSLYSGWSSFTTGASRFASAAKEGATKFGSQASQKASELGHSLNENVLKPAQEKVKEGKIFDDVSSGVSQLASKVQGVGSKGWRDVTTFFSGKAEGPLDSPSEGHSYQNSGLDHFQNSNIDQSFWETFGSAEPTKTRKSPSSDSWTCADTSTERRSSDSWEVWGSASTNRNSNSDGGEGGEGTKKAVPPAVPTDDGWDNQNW
Chain of UniProt Q8IZ07 (Q8IZ07 whole entry): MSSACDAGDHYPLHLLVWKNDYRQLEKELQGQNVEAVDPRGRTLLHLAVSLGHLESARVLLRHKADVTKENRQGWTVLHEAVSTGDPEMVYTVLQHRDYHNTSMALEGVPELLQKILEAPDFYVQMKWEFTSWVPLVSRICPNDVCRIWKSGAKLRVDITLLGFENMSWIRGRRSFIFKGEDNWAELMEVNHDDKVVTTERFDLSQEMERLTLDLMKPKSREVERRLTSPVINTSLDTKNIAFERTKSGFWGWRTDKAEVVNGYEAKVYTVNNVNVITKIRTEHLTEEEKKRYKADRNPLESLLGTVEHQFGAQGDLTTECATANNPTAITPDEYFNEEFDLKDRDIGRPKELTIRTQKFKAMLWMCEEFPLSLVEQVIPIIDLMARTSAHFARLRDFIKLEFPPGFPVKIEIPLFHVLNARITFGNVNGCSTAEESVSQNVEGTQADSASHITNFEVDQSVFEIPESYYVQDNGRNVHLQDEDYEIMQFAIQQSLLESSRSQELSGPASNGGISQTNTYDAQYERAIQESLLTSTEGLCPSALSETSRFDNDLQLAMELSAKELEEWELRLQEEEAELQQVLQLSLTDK
Chain of UniProt Q15738 (Q15738 whole entry): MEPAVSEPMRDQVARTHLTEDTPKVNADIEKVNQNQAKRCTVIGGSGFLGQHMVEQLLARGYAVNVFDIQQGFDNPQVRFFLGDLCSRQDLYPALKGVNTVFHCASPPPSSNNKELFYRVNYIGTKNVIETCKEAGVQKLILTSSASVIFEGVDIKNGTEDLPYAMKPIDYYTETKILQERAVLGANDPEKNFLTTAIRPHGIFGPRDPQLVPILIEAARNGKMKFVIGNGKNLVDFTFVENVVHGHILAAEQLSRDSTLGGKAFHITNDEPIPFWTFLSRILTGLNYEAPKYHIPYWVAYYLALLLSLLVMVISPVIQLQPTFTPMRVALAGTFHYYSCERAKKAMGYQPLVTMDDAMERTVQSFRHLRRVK

Target	NP40-soluble protein abundance (concentration: 1mM)	NP40-soluble protein abundance (concentration: 2mM)	NP40-soluble protein abundance (concentration: 4mM)	NP40-soluble protein abundance (concentration: 6mM)	NP40-soluble protein abundance (concentration: 8mM)	NP40-soluble protein abundance (concentration: 10mM)
UniProt Q15056-2|Q15056	0.999 ± 0.037	1.03 ± 0.035	0.945 ± 0.14	0.94 ± 0.081	0.929 ± 0.087	0.884 ± 0.21
PDCL (UniProt Q13371)	0.966 ± 0.026	0.973 ± 0.039	0.969 ± 0.056	0.932 ± 0.062	0.938 ± 0.083	0.928 ± 0.082
EPM2AIP1 (UniProt Q7L775)	0.961 ± 0.015	0.94 ± 0.032	0.96 ± 0.025	0.947 ± 0.028	0.9617 ± 0.0055	0.958 ± 0.041
FAM91A1 (UniProt Q658Y4)	0.958 ± 0.033	0.915 ± 0.068	0.961 ± 0.031	0.99 ± 0.041	1.01 ± 0.034	0.975 ± 0.054
UniProt Q14197|J3KS15	1 ± 0.1	0.952 ± 0.083	0.974 ± 0.087	0.95 ± 0.13	0.978 ± 0.14	0.953 ± 0.19
UniProt Q14156|Q14156-2	0.9764 ± 0.0041	0.961 ± 0.041	0.9737 ± 0.0064	0.952 ± 0.023	0.973 ± 0.015	0.953 ± 0.018
DNTTIP2 (UniProt Q5QJE6)	1.1 ± 0.036	1.2 ± 0.022	1.27 ± 0.06	1.34 ± 0.083	1.4 ± 0.12	1.53 ± 0.16
UniProt Q8N122|Q8N122-3	1.01 ± 0.031	0.955 ± 0.021	0.985 ± 0.011	0.972 ± 0.013	0.967 ± 0.018	0.994 ± 0.034
MDC1 (UniProt Q14676)	1.13 ± 0.032	1.31 ± 0.086	1.49 ± 0.12	1.86 ± 0.28	2.04 ± 0.41	2.34 ± 0.53
ANKRD13A (UniProt Q8IZ07)	0.985 ± 0.017	0.981 ± 0.013	1.04 ± 0.029	1.06 ± 0.061	1.04 ± 0.03	1.08 ± 0.047
UniProt Q8IWI9|Q8IWI9-3|Q8IWI9-4	1.02 ± 0.023	1.01 ± 0.021	1.01 ± 0.047	0.953 ± 0.014	0.924 ± 0.029	0.944 ± 0.046
UniProt Q86W42|Q86W42-2	1.17 ± 0.087	1.25 ± 0.065	1.36 ± 0.11	1.49 ± 0.1	1.65 ± 0.18	1.67 ± 0.27
ARFGAP1 (UniProt Q8N6T3)	1.02 ± 0.021	1.02 ± 0.023	1.02 ± 0.016	1.02 ± 0.023	0.993 ± 0.018	1.01 ± 0.038
TAF9 (UniProt Q16594)	1.009 ± 0.0054	1.04 ± 0.02	1.01 ± 0.018	1.01 ± 0.018	1.03 ± 0.016	1.05 ± 0.039
EXOSC6 (UniProt Q5RKV6)	1.04 ± 0.032	1.03 ± 0.041	1.08 ± 0.018	1.12 ± 0.036	1.14 ± 0.052	1.14 ± 0.074
UniProt Q5F1R6|Q5F1R6-3	1.044 ± 0.0025	1.12 ± 0.041	1.123 ± 0.0067	1.11 ± 0.066	1.09 ± 0.019	1.11 ± 0.035
UniProt Q8TB61|Q8TB61-2|Q8TB61-3	0.968 ± 0.041	0.969 ± 0.045	0.965 ± 0.045	0.953 ± 0.034	0.951 ± 0.042	0.989 ± 0.019
HP1BP3 (UniProt Q5SSJ5)	0.963 ± 0.042	1.06 ± 0.063	1.03 ± 0.065	1.16 ± 0.017	1.18 ± 0.069	1.39 ± 0.15
CMIP (UniProt Q8IY22)	0.986 ± 0.047	0.964 ± 0.031	0.942 ± 0.029	0.958 ± 0.046	0.935 ± 0.022	0.923 ± 0.043
UniProt Q5M775|Q5M775-2|Q5M775-3|Q5M775-4|Q5M775-5	0.945 ± 0.062	0.89 ± 0.032	0.95 ± 0.05	1.04 ± 0.032	1.01 ± 0.031	0.992 ± 0.059

Target	NP40-soluble protein abundance (concentration: 1mM)	NP40-soluble protein abundance (concentration: 2mM)	NP40-soluble protein abundance (concentration: 4mM)	NP40-soluble protein abundance (concentration: 6mM)	NP40-soluble protein abundance (concentration: 8mM)	NP40-soluble protein abundance (concentration: 10mM)
NSDHL (UniProt Q15738)	0.968 ± 0.04	0.892 ± 0.058	0.93 ± 0.022	0.953 ± 0.045	0.964 ± 0.036	0.923 ± 0.028
UniProt Q8N3X1|Q8N3X1-2	1.04 ± 0.042	1.12 ± 0.093	1.21 ± 0.11	1.45 ± 0.15	1.49 ± 0.17	1.58 ± 0.24
DARS2 (UniProt Q6PI48)	0.939 ± 0.049	0.861 ± 0.12	0.924 ± 0.016	0.918 ± 0.036	0.942 ± 0.021	0.89 ± 0.012
THOC2 (UniProt Q8NI27)	1.36 ± 0.16	1.46 ± 0.2	1.63 ± 0.29	1.87 ± 0.53	2.02 ± 0.6	2.15 ± 0.77
TTC37 (UniProt Q6PGP7)	0.822 ± 0.084	0.793 ± 0.14	0.791 ± 0.11	0.768 ± 0.077	0.761 ± 0.078	0.76 ± 0.079
DHX38 (UniProt Q92620)	1.016 ± 0.0095	1.03 ± 0.037	1.03 ± 0.012	1.01 ± 0.055	1.04 ± 0.034	1.03 ± 0.023
UniProt Q5T011|Q5T011-5	0.882 ± 0.14	0.91 ± 0.071	0.912 ± 0.076	0.864 ± 0.16	0.809 ± 0.045	0.803 ± 0.056
KBTBD8 (UniProt Q8NFY9)	0.953 ± 0.046	0.944 ± 0.043	0.955 ± 0.035	0.976 ± 0.018	0.973 ± 0.02	0.965 ± 0.025
URB2 (UniProt Q14146)	0.971 ± 0.018	0.9722 ± 0.0054	0.988 ± 0.013	1.05 ± 0.018	1.07 ± 0.023	1.1 ± 0.055
UniProt Q460N5|Q460N5-1	1.02 ± 0.02	0.993 ± 0.046	1.04 ± 0.039	0.9762 ± 0.0066	1.01 ± 0.029	0.9765 ± 0.0028
EHBP1L1 (UniProt Q8N3D4)	1.06 ± 0.028	1.11 ± 0.099	1.07 ± 0.11	1.02 ± 0.034	1.01 ± 0.059	1.01 ± 0.08
FAM117B (UniProt Q6P1L5)	0.99 ± 0.022	1.07 ± 0.04	1.01 ± 0.025	1.005 ± 0.01	0.9688 ± 0.0059	1.01 ± 0.022
UniProt Q5T3F8|H3BLW6	1 ± 0.052	1.06 ± 0.1	1.01 ± 0.038	1.01 ± 0.019	0.985 ± 0.042	1.01 ± 0.049
UniProt Q7L5Y1|Q7L5Y1-4|Q7L5Y1-5	0.992 ± 0.03	1 ± 0.016	1.007 ± 0.0081	0.99 ± 0.04	1.01 ± 0.013	0.996 ± 0.0075
NUBPL (UniProt Q8TB37)	1 ± 0.045	1.01 ± 0.057	1.02 ± 0.05	1.06 ± 0.092	1.03 ± 0.092	1.05 ± 0.076
ITPK1 (UniProt Q13572)	1.019 ± 0.0014	1.035 ± 0.0039	1.01 ± 0.014	0.992 ± 0.025	1.02 ± 0.04	0.9738 ± 0.0084
UniProt Q16666|Q16666-2	1.06 ± 0.052	1.11 ± 0.023	1.22 ± 0.069	1.43 ± 0.14	1.49 ± 0.14	1.53 ± 0.19
UniProt Q92793|Q92793-2	1.05 ± 0.037	1.05 ± 0.028	1.01 ± 0.035	1.01 ± 0.04	1.02 ± 0.015	1.05 ± 0.02
UniProt Q8WZA0|Q8WZA0-2	0.969 ± 0.052	0.957 ± 0.0098	0.928 ± 0.059	0.912 ± 0.044	0.921 ± 0.034	0.859 ± 0.054
UniProt Q15006	0.984 ± 0.018	0.9532 ± 0.0062	0.975 ± 0.044	0.989 ± 0.049	1.02 ± 0.028	1.02 ± 0.013

Target	NP40-soluble protein abundance (concentration: 1mM)	NP40-soluble protein abundance (concentration: 2mM)	NP40-soluble protein abundance (concentration: 4mM)	NP40-soluble protein abundance (concentration: 6mM)	NP40-soluble protein abundance (concentration: 8mM)	NP40-soluble protein abundance (concentration: 10mM)
SYAP1 (UniProt Q96A49)	1 ± 0.046	1.06 ± 0.077	0.952 ± 0.072	0.94 ± 0.021	0.94 ± 0.039	0.918 ± 0.08
UniProt Q8WZA9	1.03 ± 0.023	1.08 ± 0.07	1.04 ± 0.059	0.988 ± 0.028	0.981 ± 0.021	0.989 ± 0.067
MTDH (UniProt Q86UE4)	1.13 ± 0.046	1.3 ± 0.16	1.32 ± 0.073	1.46 ± 0.2	1.47 ± 0.17	1.58 ± 0.17
UniProt Q8TEX9|Q8TEX9-2	1.01 ± 0.026	0.974 ± 0.059	0.99 ± 0.017	0.9956 ± 0.0059	1.007 ± 0.0054	0.981 ± 0.025
DDX51 (UniProt Q8N8A6)	1.06 ± 0.018	1.09 ± 0.02	1.15 ± 0.059	1.2 ± 0.038	1.24 ± 0.033	1.423 ± 0.014
CAND1 (UniProt Q86VP6)	0.971 ± 0.024	0.947 ± 0.03	0.983 ± 0.035	1.01 ± 0.084	1.03 ± 0.044	0.992 ± 0.058
UniProt Q15599|Q15599-2	1.01 ± 0.046	1.05 ± 0.042	1.04 ± 0.035	1.05 ± 0.038	1.04 ± 0.038	1.03 ± 0.045
LEO1 (UniProt Q8WVC0)	1.025 ± 0.006	1.04 ± 0.062	1.01 ± 0.029	1.02 ± 0.03	0.997 ± 0.016	1.02 ± 0.024
UniProt Q7L5N7|A0A087X0A3|Q7L5N7-2	0.987 ± 0.031	0.966 ± 0.051	0.979 ± 0.037	0.99 ± 0.035	0.985 ± 0.028	1.01 ± 0.036
PRPF8 (UniProt Q6P2Q9)	0.989 ± 0.039	0.892 ± 0.15	0.979 ± 0.085	0.966 ± 0.098	1.05 ± 0.13	1.02 ± 0.16
UniProt Q92614|Q92614-2|Q92614-4	1.02 ± 0.025	1.05 ± 0.026	1.01 ± 0.014	0.984 ± 0.045	0.955 ± 0.026	0.971 ± 0.042
UniProt Q6P6C2|Q6P6C2-1	1.15 ± 0.065	1.17 ± 0.036	1.22 ± 0.07	1.24 ± 0.13	1.3 ± 0.13	1.33 ± 0.11
UniProt Q16698-2|Q16698	1.06 ± 0.085	1.11 ± 0.058	1.19 ± 0.08	1.21 ± 0.014	1.26 ± 0.041	1.25 ± 0.02
UniProt Q8NDV3-2|Q8NDV3-3	0.953 ± 0.039	0.942 ± 0.011	0.928 ± 0.015	0.977 ± 0.0022	0.945 ± 0.025	0.944 ± 0.033
PMVK (UniProt Q15126)	0.948 ± 0.0098	0.931 ± 0.018	0.973 ± 0.045	1.04 ± 0.07	1.04 ± 0.061	1.02 ± 0.052
NONO (UniProt Q15233)	1.09 ± 0.048	1.17 ± 0.064	1.22 ± 0.056	1.39 ± 0.12	1.45 ± 0.15	1.56 ± 0.18
UniProt Q86YS7	0.973 ± 0.015	0.97 ± 0.016	0.982 ± 0.017	0.942 ± 0.012	0.919 ± 0.015	0.948 ± 0.018
CBLL1 (UniProt Q75N03)	1 ± 0.01	1.04 ± 0.022	1.03 ± 0.045	0.995 ± 0.015	0.976 ± 0.014	0.985 ± 0.016
UniProt Q6RI45|Q6RI45-2|Q6RI45-3|Q6RI45-4|Q6RI45-5	0.999 ± 0.016	0.9969 ± 0.0018	0.986 ± 0.016	0.9818 ± 0.0045	1 ± 0.043	1 ± 0.022
UniProt Q71F23	1.05 ± 0.028	1.07 ± 0.034	1.03 ± 0.016	1.02 ± 0.039	1.07 ± 0.013	1.08 ± 0.0087
